# Bioassay records (PubChem)
# rCAG binder: molecules binding r(CAG) RNA repeats; inhibition, % at 3 µM; r(CAG) RNA repeat, TO-PRO-1 dye displacement fluorescence; actives 1.3% (n = 370,000);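 active = inhibition above the plate cutoff, the mean of all test compounds on that plate plus 3 SD, cut at about 35% in these data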;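 also: 0% = DMSO alone and 100% = 100 µM mitoxantrone as full dye displacement; higher means more dye released from RNA so lower well fluorescence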
# aDG glyco up: increases alpha dystroglycan glycosylation. Pro5-aDG cells, alpha-DG glycosylation AlphaScreen (IIH6); 0% Pro5, 100% B10-LARGE cell signal. actives 0.22% (n = 360,000). activation, % at 10 µM;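 active = activation of at least 8% versus controls, or a plate z-score of at least 8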;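 also: Pro5 are CHO cells carrying HIG-tagged alpha-DG that lacks glycosylation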
# ALR H2O2 inh: inhibitors of human sulfhydryl oxidase ALR. purified ALR, DTT oxidation, H2O2 HRP-luminol luminescence. inhibition, % (no concentration beside the values). AID 485317. actives 3.8% (n = 290,000). P55789;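 active = mean replicate inhibition above about 79%, with every replicate also reaching it, limit read from the data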
# Target sequence (P55789 whole entry, looked up): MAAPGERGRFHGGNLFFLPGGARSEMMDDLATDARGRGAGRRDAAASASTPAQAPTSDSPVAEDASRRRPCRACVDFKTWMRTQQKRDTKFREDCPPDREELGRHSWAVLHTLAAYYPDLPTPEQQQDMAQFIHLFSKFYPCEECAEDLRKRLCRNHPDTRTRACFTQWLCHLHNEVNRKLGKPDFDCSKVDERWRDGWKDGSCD
# APOBEC3A inh: human APOBEC3A DNA deaminase inhibition | recombinant A3A, FAM/TAMRA ssDNA deamination fluorescence | AID 493011 | actives 0.41% (n = 330,000) | inhibition, % at 20 µM;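 active = at least 40% inhibition at 20 µM here, with at most 30% in a related deaminase screen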;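 also: plate controls were A3A with DMSO for no effect and wells lacking A3A enzyme for full effect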
# APOBEC3G inh: blocks human APOBEC3G single-stranded DNA deamination. Q9HC16. recombinant A3G, ssDNA deamination FAM/TAMRA fluorescence. inhibition, % at 20 µM. actives 0.28% (n = 330,000). AID 493012;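 active = inhibition of at least 40% at 20 µM, with no more than 30% in the related APOBEC3A deaminase screen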;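 also: plate controls were DMSO wells with A3G for no effect and wells lacking A3G enzyme for full effect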
# PHOSPHO1 block: blocks human PHOSPHO1 phosphatase activity; Q8TCT1; recombinant PHOSPHO1, absorbance phosphatase assay; inhibition, % at 13.3 µM; actives 1.1% (n = 290,000); AID 1565; in the data active = inhibition above about 60%
# rCAG bind conf: r(CAG) RNA repeat binding, confirmation. shares compounds with rCAG binder. TO-PRO-1 dye displacement fluorescence. inhibition, % at 3 µM. actives 70% (n = 4,300). AID 652065;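 active = inhibition above a per-plate cutoff, the mean inhibition of sample wells plus 3 SD, cut at about 35% in these data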;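 also: loss of TO-PRO-1 fluorescence as compound displaces dye from 1x1 AA loop RNA; 0% = DMSO only wells and 100% = 100 µM mitoxantrone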
# dCAG dye counter: counter-screen for rCAG RNA binders: DNA CAG dye complex inhibitors | shares compounds with rCAG binder | d(CAG) DNA oligo TO-PRO-1 dye displacement, fluorescence | actives 94% (n = 4,300) | inhibition, % at 3 µM;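 active = inhibition above its plate's cutoff, the mean test-well inhibition plus 3 SD, cut at about 4.8% in these data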;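 also: 0% = DNA dye mix with DMSO and 100% = 100 µM mitoxantrone; hits displace the dye from DNA and so lower well fluorescence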
# The depositor's hits bear a star; x = not tested or not shown. The list is not random: actives were taken first. Their share in the collection is about 5.4%.
SMILES,rCAG binder,aDG glyco up,ALR H2O2 inh,APOBEC3A inh,APOBEC3G inh,PHOSPHO1 block,rCAG bind conf,dCAG dye counter
Cc1ccc(NC(=O)CN2C(=O)N/C(=C/c3ccccc3OCc3cccc(C(=O)O)c3)C2=O)cc1,76*,0,x,3,2,-48,63*,27*
Cc1cc(/C=N/NC(=O)C(O)(c2ccccc2)c2ccccc2)c(C)n1-c1ccc(C(=O)O)cc1,35*,0,5,7,3,4,28,12*
COC(=O)c1ccc(CSc2nc3c(cnn3-c3ccccc3)c(=O)[nH]2)o1,38*,0,-7,-4,-7,-1,36*,8.0*
O=C(NNC(=S)NC(=O)c1ccccc1[N+](=O)[O-])c1ccccc1O,2,0,55,-4,1,-16,x,x
O=C(CNC(=O)c1ccco1)OCc1cccc(Cl)c1,0,0,-3,-1,-6,18,x,x
CC(C)(C)C(=O)C(Cl)C(=O)Nc1ccccc1 (configuration not stated),-5,0,3,5,2,35,x,x
